Assay results published in PubChem BioAssay.
Several values for one entry are separate records, joined by “and”; a condition that tells them apart may be missing. Equal values may be shown once. Records with an inconclusive call do not appear. Activity calls are given as the source filed them. Unless noted, the rule behind the calls is not given here.

Columns and labels:
[1] = test system: Aerobactin synthetase IucA (Klebsiella pneumoniae); experiment: inhibition of K. pneumoniae IucA enzyme – biochemical, Tocris library, absorbance (AID 1345561); conditions: purified IucA enzyme assay, absorbance (OD) read-out; stronger effect = lower value;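 tested at 8 µM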;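 note: 100% = enzyme without compound and 0% = no enzyme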
[2] = growth inhibition of DIPG cells – cell-based, MIPE5.0 library, qHTS (AID 1347068; cut-off not given, nearly all actives have IC50 up to about 30 µM); conditions: SU-DIPG-XXV viability
[3] = viability loss with induced miR-34 in A549 – imaging, A549 dox-inducible miR-34, nuclei and caspase counts, primary screen (AID 1347080;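 active = compounds whose cell count with miR-34 switched on is under 0.7 times the count with it off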); conditions: A549 miR-34 inducible, Hoechst nuclei count, 48 h
[4] = galactose survival enhancers in mitochondrial complex I cybrids – cell-based, galactose medium, ATP luminescence, primary screen (AID 1645843;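 active = z-score of at least 1.8 in each of two replicates, scored against plate mean and spread of sample wells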;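 note: positive z means more ATP and so rescue of galactose-driven cybrid death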); conditions: complex I mutant cybrid cells, 72 h, stronger effect = higher value
[5] = compounds altering circadian rhythm period length – cell-based, LOPAC library, luminescence reporter (AID 2774); conditions: circadian reporter cells, at 7 µM, actives lie on both sides;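 note: values are relative to mean of DMSO wells on each plate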
[6] = compounds altering viability of human ES cells (AID 493140); conditions: human embryonic stem cell survival screen; stronger effect = higher value;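 note: cells exposed to compounds for four days before counting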
[7] = P. berghei load reduction in hepatocytes – cell-based, HepG2, luciferase luminescence, HepG2 viability, primary screen (AID 624349; in the data active = parasite load remaining mostly below about 12%, no sharp cut-off; inactive = mostly above about 10%;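 note: 100% = mean of DMSO negative control wells on the same plate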); conditions: P. berghei liver stage in HepG2, luciferase luminescence, concentration not given here; parasite load remaining: stronger effect = lower value; viability: measured here: HepG2 viability without parasites
[8] = chitosan synthesis blockers in C. neoformans – flow cytometry, Cibacron Brilliant Red staining (AID 1347148); conditions: Cryptococcus neoformans chitosan, stronger effect = lower value; at 10 µM unless noted;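 note: compound exposure lasted three days at 37 degrees C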
[9] = test system: Hepatitis C virus NS3 helicase; experiment: blockers of NS3h binding to ssDNA – biochemical, fluorescence polarization, LOPAC1280 library, primary screen (AID 687035; in the data active = inhibition above about 37%); conditions: Purified HCV NS3 helicase, Cy5-dT15 ssDNA binding fluorescence polarization; stronger effect = higher value; concentration not given here
[10] = compounds altering Cy5-DNA-NS3h complex signal – biochemical, LOPAC1280, artefact control for HCV NS3 helicase inhibitor project (AID 687037); conditions: Cy5-DNA-NS3h complex fluorescence interference counterscreen
[11] = blockers of cellular phospholipid synthesis – cell-based, LOPAC library, screen 4, primary screen (AID 1347384); conditions: animal cells, phospholipid biosynthesis inhibition screen; at 10 µM
[12] = MELAS cybrid and Rieske KO viability enhancers – cell-based, MELAS cybrids, Rieske KO mouse fibroblasts, CellTiter-Glo, primary screen (AID 1508586;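 active = mean z-score across replicates of 1.96 or higher in either the MELAS or the Rieske mutant cell line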;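 note: z relative to plate mean and SD of compound and empty wells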); conditions: low glucose
[13] = compounds altering HSF1 focus formation in cells – imaging, Selleck Cancer Library (AID 1347162; in the data active = plate-normalised HSF1 focus index below about 0.46); conditions: human cells, HSF1 nuclear foci imaging, at 10 µM; SSMD: measured here: HSF1 foci SSMD mean; cell count: measured here: cell number; plate-normalised HSF1 focus index: stronger effect = lower value
[14] = growth inhibition, single agent or in combination, cell-based, chromothripsis tumors, cisplatin or BGB combos (AID 1671449; in the data active = inhibition above about 80%;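 note: cells exposed for 96 hours; 0% = vehicle DMSO and 100% = killing by high DMSO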); conditions: LFS_MB_P medulloblastoma cells
[15] = growth inhibition, single agent and combos, cell-based, chromothripsis tumors, cisplatin or BGB combos (AID 1671450; in the data active = inhibition above about 80%;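 note: cells exposed to compound for four days; 0% = vehicle DMSO and 100% = cell killing by high DMSO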); conditions: HDN33 neuroblastoma cells, stronger effect = higher value
[16] = growth inhibition, single agents and combos, ICB984, cell-based, cisplatin or BGB combos, synergistic combos for chromothripsis tumors (AID 1671451); conditions: ICB984 medulloblastoma cells, drug combinations, stronger effect = higher value;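 note: cells exposed for 96 hours before readout; 0% = vehicle DMSO and 100% = killing by high DMSO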
[17] = growth inhibition, single agents and combos, HTB85, cell-based, BGB or cisplatin IC20 combos, synergistic combos for chromothripsis tumors (AID 1671453; in the data active = inhibition above about 80%;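 note: cells exposed for 96 hours before readout; 0% = vehicle DMSO and 100% = high DMSO killing control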); conditions: HTB85 osteosarcoma cells, drug combinations, stronger effect = higher value
[18] = growth inhibition, MDA-MB-436, cell-based, BGB or cisplatin combos, synergistic combos for chromothripsis tumors (AID 1671458); conditions: MDA-MB-436 breast carcinoma growth inhibition, drug combinations, stronger effect = higher value;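 note: cells exposed for 96 hours; 0% = vehicle DMSO and 100% = killing by high DMSO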
[19] = BT084 cell growth, single and combined drugs, ICGC_MB145, cisplatin and BGB IC40 combos (AID 1671461; in the data active = inhibition above about 80%;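 note: cells exposed to drugs for 96 hours; 0% = vehicle DMSO and 100% = high DMSO full killing control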); conditions: BT084 medulloblastoma cells, drug combinations, stronger effect = higher value
[20] = stronger effect = lower value, cell number ratio, induced over uninduced
[21] = measured here: relative caspase fold change +Dox/-Dox
[22] = measured here: total cells with miR-34 induction, stronger effect = lower value
[23] = measured here: total cells without miR-34 induction
[24] = MELAS cybrid survival, CellTiter-Glo 48 h, stronger effect = higher value
[25] = Rieske KO mouse fibroblast survival, CellTiter-Glo 72 h

With C[C@H](NC(=O)c1sccc1OCc1ccc(Cl)cc1)c1ccccc1 the remaining activity [1] was 124% (inactive), the outcome [2] was “inactive” and the fold change [3, 20] was 1.09 (inactive). It also gave a fold change [3, 21] of 1.01, a cell count [3, 22] of 4320 and a cell count [3, 23] of 3970. For the same compound, the z-score [4] was -1.04 (inactive).

For O=S(=O)(NCCNC/C=C/c1ccc(Br)cc1)c1cccc2cnccc12, the period change [5] was -0.05 h (inactive), the survival [6] was 202 (active) and the parasite load remaining [7] was 26.7% (inactive). The viability [7] was 66.5%, the remaining activity [1] was 114% (inactive) and the outcome [2] was “inactive”. The fold change [3, 20] was 0.909 (inactive) and 1.06 (inactive), the fold change [3, 21] was 1.15 and 1.08 and the cell count [3, 22] was 2930 and 6810. For the same compound, the cell count [3, 23] was 3220 and 6450, the fold fluorescence [8] was 7.62 [at 112 µM] (inactive) and the z-score [4] was -0.61 (inactive).

In the case of Oc1ccc(-c2nc(-c3ccc(F)cc3)c(-c3ccncc3)[nH]2)cc1, the period change [5] is reported as 1.07 h (active), the survival [6] is reported as 94 (inactive) and the parasite load remaining [7] is reported as 28.5% (inactive). The viability [7] was 95.1%, the inhibition [9] was -3% (inactive) and the fluorescence ratio (interference) [10] was 0.9 (inactive). For the same compound, the remaining activity [1] was 114% (inactive), the outcome [2] was “inactive” and the fold fluorescence [8] was 8.11 [at 150.9 µM] (inactive). The outcome [11] was “inactive”, the z-score [12, 24] was -0.659 (inactive) and the z-score [12, 25] was 0.329. The z-score [4] was 1.04 (inactive) and 0.455 (inactive).

For N#C/C(=C(/N)Sc1ccc(N)cc1)c1ccccc1C(F)(F)F, the parasite load remaining [7] was 62.2% (inactive), the viability [7] was 76.3% and the remaining activity [1] was 113% (inactive). The outcome [2] was “inactive”, the fold change [3, 20] was 0.944 (inactive) and the fold change [3, 21] was 0.995. For the same compound, the cell count [3, 22] was 5510, the cell count [3, 23] was 5840 and the z-score [4] was -0.775 (inactive).

With NC(=O)c1ccc(-c2nc(-c3ccc4c(c3)OCCO4)c(-c3ccccn3)[nH]2)cc1 the parasite load remaining [7] was 23.5% (inactive), the viability [7] was 94.8% and the remaining activity [1] was 105% (inactive). For the same compound, the outcome [2] was “inactive”, the fold change [3, 20] was 0.947 (inactive) and 0.907 (inactive) and the fold change [3, 21] was 1.17 and 1.19. The cell count [3, 22] was 6010 and 7770, the cell count [3, 23] was 6350 and 8570 and the SSMD [13] was 3.6. The cell count [13] was 7030, the plate-normalised HSF1 focus index [13] was 1.22 (inactive) and the z-score [4] was -0.34 (inactive).

With O=c1ncccn1[C@@H]1O[C@H](CO)[C@@H](O)[C@H]1O the remaining activity [1] was 115% (inactive), the outcome [2] was “inactive” and the fold change [3, 20] was 1 (inactive). It also gave a fold change [3, 21] of 1.17, a cell count [3, 22] of 7460 and a cell count [3, 23] of 7440. For the same compound, the z-score [4] was -0.025 (inactive), the inhibition ([14]; at 0.5 µM, stronger effect = higher value) was 94.5% (active) and the inhibition ([14]; measured here: combination with BGB IC20, at 0.005 µM) was -19.6%. The inhibition ([14]; measured here: combination with BGB IC40, at 0.005 µM) was -15.6%, the inhibition ([14]; measured here: combination with BGB IC40, at 0.05 µM) was -21.7% and the inhibition ([14]; measured here: combination with cisplatin, at 0.5 µM, stronger effect = higher value) was 116%. For the same compound, the inhibition ([14]; measured here: combination with cisplatin, at 5 µM, stronger effect = higher value) was -26.6%, the inhibition ([15]; BGB combo, at 5 µM) was -58.6% and the inhibition ([15]; at 0.5 µM) was -38.5% (inactive). For the same compound, the inhibition ([15]; cisplatin combo, at 5 µM) was -44.1%, the inhibition ([15]; measured here: with BGB IC20 combination, at 0.5 µM) was -41.3% and the inhibition ([15]; measured here: with cisplatin IC20 combination, at 0.5 µM) was -33.1%. For the same compound, the inhibition ([15]; single agent, at 5 µM) was -32.1%, the inhibition ([16]; BGB IC20 combo, at 0.005 µM) was 4.35% and the inhibition ([16]; BGB IC40 combo, at 0.005 µM) was -50.2%. The inhibition ([16]; BGB IC40 combo, at 0.05 µM) was -18%, the inhibition ([16]; at 0.5 µM) was -16.8% (inactive) and the inhibition ([16]; cisplatin combo, at 0.05 µM) was -22.2%. It also gave an inhibition ([16]; cisplatin combo, at 0.5 µM) of -22.8%, an inhibition ([16]; cisplatin combo, at 5 µM) of -30.8% and an inhibition ([16]; measured here: 5 uM single agent, at 5 µM) of -3.85%. For the same compound, the inhibition ([17]; at 0.5 µM) was -26.7% (inactive), the inhibition ([17]; measured here: with BGB IC20, at 0.5 µM) was -35% and the inhibition ([17]; measured here: with BGB IC20, at 5 µM) was -20.6%. The inhibition ([17]; measured here: with cisplatin IC20, at 0.5 µM) was -23.7%, the inhibition ([17]; measured here: with cisplatin IC20, at 5 µM) was -31.4% and the inhibition ([17]; single agent, at 5 µM) was -19.2%. The inhibition ([18]; at 0.5 µM) was -13.6% (inactive), the inhibition ([18]; measured here: BGB combination, at 0.5 µM) was -17.7% and the inhibition ([18]; measured here: BGB combination, at 5 µM) was -15.1%. For the same compound, the inhibition ([18]; measured here: cisplatin combination, at 0.5 µM) was -10.4%, the inhibition ([18]; measured here: cisplatin combination, at 5 µM) was -7.02% and the inhibition ([19]; at 0.5 µM) was -5.93% (inactive). For the same compound, the inhibition ([19]; cisplatin combination, at 0.5 µM) was -27.2%, the inhibition ([19]; cisplatin combination, at 5 µM) was -19.4% and the inhibition ([19]; measured here: BGB IC40 combination 0.05 uM, at 0.05 µM) was -6.16%. It also gave an inhibition ([19]; single agent, at 5 µM) of -11.2%.

With CC(C)NC[C@H](O)COc1ccc(CC(N)=O)cc1 the period change [5] was -0.06 h (inactive), the parasite load remaining [7] was 111% (inactive) and the viability [7] was 102%. For the same compound, the inhibition [9] was -2% (inactive), the fluorescence ratio (interference) [10] was 1 (inactive) and the remaining activity [1] was 87% (inactive). The fold change [3, 20] was 1.04 (inactive) and 0.889 (inactive) and 0.97 (inactive), the fold change [3, 21] was 1.51 and 1.14 and 0.697 and the cell count [3, 22] was 7050 and 9340 and 9400. The cell count [3, 23] was 6770 and 10500 and 9690, the outcome [11] was “inactive” and the z-score [12, 24] was -0.419 (inactive). The z-score [12, 25] was -1.01 and the z-score [4] was 0.305 (inactive) and -0.32 (inactive).

For O=C1Cc2c([nH]c3ccc(Br)cc23)-c2ccccc2N1, the period change [5] was -0.835 h (active), the parasite load remaining [7] was 33% (inactive) and the viability [7] was 64.2%. For the same compound, the inhibition [9] was 1% (inactive), the fluorescence ratio (interference) [10] was 1 (inactive) and the remaining activity [1] was 115% (inactive). The fold change [3, 20] was 1.11 (inactive) and 0.922 (inactive) and 1.05 (inactive), the fold change [3, 21] was 0.981 and 0.403 and 0.535 and the cell count [3, 22] was 4020 and 4080 and 1060. The cell count [3, 23] was 3640 and 4430 and 1010, the outcome [11] was “inactive” and the z-score [4] was -0.785 (inactive) and -0.43 (inactive).

With Cc1ccc(-c2nn(C(C)(C)C)c3ncnc(N)c23)cc1 the survival [6] was 82.2 (inactive), the remaining activity [1] was 109% (inactive) and the fold change [3, 20] was 1.15 (inactive) and 0.969 (inactive) and 1.02 (inactive). For the same compound, the fold change [3, 21] was 0.8 and 0.845 and 0.764, the cell count [3, 22] was 850 and 2400 and 3230 and the cell count [3, 23] was 738 and 2480 and 3170. For the same compound, the fold fluorescence [8] was 12.9 [at 177.7 µM] (inactive), the z-score [12, 24] was 0.565 (inactive) and the z-score [12, 25] was -0.238. For the same compound, the z-score [4] was 0.19 (inactive).

In the case of CCN(CC)CCCCNc1ncc2cc(-c3c(Cl)cccc3Cl)c(NC(=O)NC(C)(C)C)nc2n1, the remaining activity [1] is reported as 131% (inactive), the fold change [3, 20] is reported as 0.841 (inactive) and 1.42 (inactive) and the fold change [3, 21] is reported as 1.06 and 1.08. For the same compound, the cell count [3, 22] was 938 and 569, the cell count [3, 23] was 1110 and 401 and the outcome [11] was “inactive”. The z-score [4] was -0.7 (inactive) and -1 (inactive).

With CCCCCCCCCCCCCCCC(=O)OC(CC(=O)O)C[N+](C)(C)C (stereo not given) the period change [5] was 0.01 h (inactive), the survival [6] was 103 (inactive) and the inhibition [9] was -4% (inactive). For the same compound, the fluorescence ratio (interference) [10] was 1 (inactive), the remaining activity [1] was 122% (inactive) and the fold change [3, 20] was 1.09 (inactive) and 1.01 (inactive). For the same compound, the fold change [3, 21] was 0.674 and 0.826, the cell count [3, 22] was 6530 and 7890 and the cell count [3, 23] was 5960 and 7780. The outcome [11] was “inactive” and the z-score [4] was -1.29 (inactive) and -1.24 (inactive).
